HT1080-NT tox – kills 2HG-producing HT-1080-NT fibrosarcoma cells; HT-1080-NT fibrosarcoma viability, CellTiter-Glo ATP luminescence, 48 h; Potency, µM (series often up to 46.1 µM), for inactives: at the top dose activity, negative = less viability, usual class: cytotoxic; 360,000 tested, 1.6% active; AID 686970;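 note: NT is the 2HG producing partner of a matched IDH1 knockdown line; 0% = DMSO-treated cells and -100% = media-only wells without cells; nearly all actives have a fitted effect of over 55% in size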
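Viability by CellTiter-Glo luminescence after 48 h compound exposure at 37C of HT-1080-NT cells (750/well, RPMI, 5% FBS). % activity scaled between DMSO wells and medium-only wells, then curve-fitted and categorized by curve class.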
KB-V1 cytotox – kills drug-selected multidrug resistant KB-V1 cells | KB-V1 MDR cells viability, CellTiter-Glo, 72 h | Potency, µM (series often up to 46.1 µM), hits mostly cytotoxic | 400,000 tested, 3.4% active; note: % is set by controls: 0 for no effect and ±100 for the full control effect; nearly all actives have a fitted effect of over 60% in size
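Readout: CellTiter-Glo luminescence, 10 min after addition. Cells: KB-V1 MDR subline, 72 h at 37 degrees C with compound. Analysis: corrected, normalized data fitted to concentration-effect curves.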
ATXN2 expr inh – ATXN2 expression inhibition | HEK-293 ATXN2-luciferase reporter, luminescence, 24 h | Potency, µM (doses to about 57 µM), for the others: top-dose activity change, negative = inhibition, usual class: inhibitors | 360,000 tested, 0.72% active; note: % is set by controls: 0 for no effect and ±100 for the full control effect; nearly all actives have a fitted effect of over 55% in size
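ATXN2-luciferase reporter cells (luciferase flanked by upstream and downstream ATXN2 gene portions) were treated 24 h at 37 °C with compounds at up to 57 uM. SteadyGlo luminescence gave expression; GF-AFC fluorescence gave viability.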
S2 tox – reduces viability in counter-screen for ATXN expression inhibitors; AID 651635; S2 cells (HEK-293 line with an ATXN2-luciferase reporter) viability, CellTiter-Fluor protease fluorescence, 24 h; 400,000 tested, 0.49% active; Potency, µM (doses to about 56.7 µM), hits mostly cytotoxic; note: nearly all actives have a fitted effect of over 40% in size
HT1080 IDH1KD tx – kills HT-1080 cells with IDH1 knockdown. Potency, µM (titrated, usually from 46.1 µM), without a hit: at the top dose activity, negative = toxicity, hits mostly cytotoxic. HT-1080 IDH1 knockdown viability, ATP luminescence, 48 h. AID 686971. 360,000 tested, 2% active;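 note: 0% = DMSO wells and -100% = cell-free medium wells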
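Luminescent ATP read-out (CellTiter-Glo, 10 min at room temperature) after 48 h compound exposure at 37 °C gave viability of IDH1-knockdown HT-1080 cells. Activity was normalised to DMSO and cell-free wells, then fitted as concentration-response curves.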
KB-3-1 cytotox – KB-3-1 parental cell cytotoxicity | KB-3-1 viability, CellTiter-Glo ATP luminescence, 72 h | Potency, µM (top dose mostly 46.1 µM), hits mostly cytotoxic | 400,000 tested, 1.4% active | AID 1347075; note: % is set by controls: 0 for no effect and ±100 for the full control effect; nearly all actives have a fitted effect of over 60% in size
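KB-3-1 parental drug-naive adenocarcinoma cells in DMEM/10% FBS, incubated 72 h at 37 C with pin-transferred compounds across a concentration series. Viability by CellTiter-Glo luminescence; concentration-response curves fitted after normalization.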
* hit, by the source's call; i = inactive; ? = inconclusive; · = no result shown. Rows were chosen to be rich in hits. Some 6.2% of all compounds tested hit in one or more screens of this group. Calls come from the whole dose curve; as a rule, active = well fitted curve in the direction sought with a large enough effect; inconclusive = small, poorly fitted or top-dose-only effect, or another doubt; inactive = no such curve, though single readings can be large; an effect the other way counts as inactive or inconclusive. Potency is the fitted concentration of half-maximal effect.

SMILES	HT1080-NT tox	KB-V1 cytotox	ATXN2 expr inh	S2 tox	HT1080 IDH1KD tx	KB-3-1 cytotox
Cc1ccc(N2CCN(C(=O)c3cnn(-c4ccc(C)c(C)c4)c3C3CCNCC3)CC2)c(C)c1	·	i	?	i	·	?
Clc1ccc(OCc2nnc3n2N=C(c2ccc4c(c2)OCCO4)CS3)c(Cl)c1	10µM*	?	·	·	8.9µM*	?
CC(=O)Nc1ccc2c(c1)C(=O)c1ccccc1C2=O	-6%	i	32%	i	-3%	i
c1ccc(COc2ncnc3c2ncn3CCCNCC(c2ccccc2)c2ccccc2)cc1	16µM*	?	?	·	?	?
CCOC(=O)c1ccc(NC(=O)c2c(NCc3cc(OC)ccc3OC)sc3c2CCC3)cc1	·	i	0%	?	·	i
O=c1c2c(nc3c(-c4cccc(Br)c4)c[nH]n13)CCCC2	-10%	i	?	i	-13%	i
COc1ccc(/C=C\C(=O)CC(O)(c2ccccc2)C(F)(F)F)cc1 (centres undefined)	?	?	-20%	i	11µM*	i
O=C(CCS(=O)(=O)c1ccccc1)Nc1ncc([N+](=O)[O-])s1	21µM*	?	-5%	i	16µM*	?
O=C(Nc1cccn(Cc2c(Cl)cccc2Cl)c1=O)c1c(Cl)cccc1Cl	-8%	3.7µM*	-23%	i	-9%	21µM*
COc1ccc(-c2nc(C3CCCCC3)no2)cc1OC	19%	16µM*	67%	i	-22%	i
CCC(C(=O)NCc1ccccc1)n1ncn2c(cc3occc32)c1=O (centres undefined)	·	i	11%	i	·	i
CCOC(=O)n1c(=O)n(Cc2ccc(OC)cc2)c2ccccc21	15µM*	?	-1%	i	?	16µM*
COc1ccc(N=Nc2c(C)[nH]c3ccccc23)cc1	?	i	-25%	i	18µM*	i
C[C@]12c3[nH]c4ccc(Cl)cc4c3CCN1C(=O)[C@@H](CC(=O)NCC13CC4CC(CC(C4)C1)C3)C[C@@H]2C(=O)N1CCCCC1	4%	i	?	?	8%	i
O=C(NC1CCCCC1)c1n[nH]c2c1CCCCC2	?	i	10µM*	i	-28%	?
O=C1c2ccccc2C(=O)N1CCSc1ncn[nH]1	19%	i	-6%	i	9%	i
COc1cc(=O)n2c(c1C(=O)NC(C)c1ccco1)CCN(Cc1ccccc1Cl)CC2 (centres undefined)	·	·	·	i	·	·
Cc1ccc(Cl)cc1N1CCN(C(=O)CN2C(=O)COc3ccc(S(=O)(=O)N4CCC(C)CC4)cc32)CC1	·	?	-2%	i	·	i
O=C(N1CCN(c2cccc(Cl)c2)CC1)C1(S(=O)(=O)c2ccc(Cl)cc2)CC1	-14%	i	-18%	i	-4%	i
CCn1c(SCC(=O)NCCc2ccccc2)nnc1-c1cccs1	-4%	21µM*	2%	i	5%	i
CC(=O)NCCc1nc2ccccc2n1CCCCOc1ccc(Cl)cc1	·	i	?	?	·	i
CN(C)c1ccc(C=NNC(=O)c2cccc3ccccc23)c(Cl)c1	?	3.7µM*	-8%	i	?	5.2µM*
CC(=O)c1ccc(-c2cc(F)cc3c2OC(CNC(=O)c2ccc[n+]([O-])c2)C3)s1 (centres undefined)	·	·	·	i	·	·
Cc1ccc(-c2nnc(CSc3nnc(COc4cccc5ccccc45)n3-c3ccccc3)o2)cc1	-16%	2.1µM*	?	?	?	?
COC1(OC)C(/C=C/c2ccc(Cl)cc2)C(C#N)(C#N)C1(OC)OC (centres undefined)	-23%	?	?	·	21µM*	?
SMILES	HT1080-NT tox	KB-V1 cytotox	ATXN2 expr inh	S2 tox	HT1080 IDH1KD tx	KB-3-1 cytotox
c1ccc(CSc2nnc(-c3ccco3)n2Cc2ccco2)cc1	1%	21µM*	28%	i	-2%	?
O=C(C[n+]1ccccc1Br)c1ccc(-c2ccccc2)cc1	·	?	·	·	·	i
CCc1nc2ccc(C(=O)NCc3ccc(SC)cc3)cc2nc1CC	·	i	·	·	·	i
COc1cccc2c1C(CCCC(=O)O)CCC2 (centres undefined)	0%	i	-10%	i	4%	i
COc1c(C)cc(C(=O)C2CCCN(C(=O)C3=C(C)OCCO3)C2)cc1C (centres undefined)	0%	21µM*	·	i	1%	i
COc1ccc2c(C)nc(Nc3nc(C)c(C)c(=O)[nH]3)nc2c1	?	7.3µM*	111%	i	?	3.7µM*
O=C(NCCc1ccccc1)c1ccc2c(c1)N(Cc1c(F)cccc1Cl)C(=O)CS2	·	i	5%	?	·	i
CC(C)(C)c1ccc(-n2ncc3c2CCCC3NC(=O)CCN2CCCC2=O)cc1 (centres undefined)	?	i	·	i	18µM*	i
Cc1ccc(NS(=O)(=O)c2ccc(C3CCCCC3)cc2)cc1	-24%	21µM*	-30%	?	-25%	?
CCOC(=O)c1c(NC(=O)CSc2nc3ccccc3o2)sc(C)c1C	5%	i	21%	i	-6%	i
CCN(C(=O)C1CCN(S(=O)(=O)c2c(C)noc2/C=C/c2ccc(C)cc2)CC1)c1cccc(C)c1	·	i	8%	i	·	i
Clc1cccc(CNc2ncnc3nc[nH]c23)c1	·	i	·	·	·	i
c1ccc(CCn2nnnc2C(c2cccnc2)N2CCN(c3ccccc3)CC2)cc1 (centres undefined)	-6%	10µM*	0%	i	-3%	i
COc1ccc(/C=N/n2c(-c3ccco3)nc3ccccc3c2=O)cc1	6%	i	6%	i	6%	i
Nc1c(C(=O)Nc2ccc3c(c2)OCCO3)nnn1Cc1cccc(Br)c1	-28%	15µM*	5%	?	13µM*	i
CN(C)c1ccc(S(=O)(=O)N2CCCCC2)cc1NC(=O)CCNC(=O)c1ccc(Cl)cc1	-1%	21µM*	7%	i	-2%	i
Cc1ccnc(NC(c2ccsc2)c2ccc3ccc(C)nc3c2O)c1 (centres undefined)	?	i	14%	i	15µM*	i
COc1ccc(N2CCN(C(=O)CSc3nnnn3-c3ccc4c(c3)OCCO4)CC2)cc1	0%	21µM*	0%	i	-25%	i
Clc1ccc(-c2noc3ncnc(NCCCN4CCN(c5ccccc5)CC4)c23)cc1	·	i	-24%	i	·	i
